# Assay results from PubChem BioAssay (EPA / NIEHS).
# Inconclusive results are not listed. The source made the active and inactive calls. How the source made its calls, unless noted: active means hit-call score of the fitted dose curve at least 0.9, where 1 is the maximum; inactive means score below 0.9.
# Experiments:
# [1] = BSK_BT_PBMCCytotoxicity: PBMC Cytotoxicity Assessment in the BioMAP Diversity Plus: BT Assay (AID 2284225); conditions: primary human B cells with PBMC;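 further: PBMC viability measured by Alamar Blue dye reduction fluorescence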
# Method in brief: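 PBMC (75,000/well) pretreated with compound 1 h, then activated with SEB and TSST-1 (20 ng/mL each final), incubated 90 h; Alamar Blue added 6 h, fluorescence read at 546/580 nm. Fitted relative to DMSO.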
# [2] = read-out: Secreted IgG (sIgG), gene 3500; assay: BSK_BT_sIgG: BioMAP Diversity Plus: BT Assay for Secreted IgG (sIgG) Biomarker Activity (AID 2284226); conditions: primary human B cells with PBMC
# Method in brief: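 Human B cell plus PBMC co-culture; secreted IgG measured by ELISA 24 h after chemical dosing. Response fitted in positive direction relative to DMSO baseline.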
# [3] = BSK_BT_Bcell_Proliferation: Viability Assessment in the BioMAP Diversity Plus: BT Assay for B cell Proliferation (AID 2284227); conditions: primary human B cells with PBMC
# Method in brief: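 Using a human primary B cell–PBMC co-culture, the assay measures total protein by sulforhodamine B absorbance as a gauge of proliferation after 72 h. Analysis followed the positive fitting direction with DMSO as baseline.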
# [4] = read-out: Interleukin 6 (IL6), IL6 (gene 3569); assay: BSK_BT_xIL6: BioMAP Diversity Plus: BT Assay for Interleukin 6 (IL6) Biomarker Activity (AID 2284228); conditions: primary human B cells with PBMC
# Method in brief: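 B cells and peripheral blood mononuclear cells (human primary co-culture) were dosed with chemical, and after 24 h IL-6 released into the medium was measured by Luminex xMAP. Responses were analysed as gain of signal over DMSO control.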
# [5] = read-out: Interleukin 17A (IL17A), IL17A (gene 3605); assay: BSK_BT_xIL17A: BioMAP Diversity Plus: BT Assay for Interleukin 17A (IL17A) Biomarker Activity (AID 2284229); conditions: primary human B cells with PBMC
# Method in brief: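 Secreted IL-17A was the measured endpoint, read by Luminex xMAP multiplex in supernatants of a human B cell/PBMC co-culture harvested 24 h after chemical dosing. Signal increase relative to DMSO defined activity.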
# [6] = read-out: Vascular cell adhesion molecule 1 (VCAM1), VCAM1 (gene 7412); assay: BSK_MyoF_VCAM1: BioMAP Diversity Plus: MyoF Assay for Vascular cell adhesion molecule 1 (VCAM1) Biomarker Activity (AID 2284231); conditions: primary human lung fibroblasts
# Method in brief: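 ELISA read-out of VCAM-1 on human lung fibroblasts 24 h after chemical treatment, with positive-direction curve fitting relative to DMSO controls. Parallel cultures were stained with sulforhodamine B for total protein to flag overt cytotoxicity.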
# [7] = read-out: Collagen I, COL1A1 (gene 1277); assay: BSK_MyoF_CollagenI: BioMAP Diversity Plus: MyoF Assay for Collagen I Biomarker Activity (AID 2284238); conditions: primary human lung fibroblasts
# Method in brief: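 Lung fibroblasts (human primary) dosed, 24 h; Collagen I by ELISA; positive-direction fit vs DMSO control. Parallel SRB total-protein staining (0.1% SRB, 10% TCA fixation, 560 nm) flags overt cytotoxicity.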
# [8] = read-out: Collagen III, COL3A1 (gene 1281); assay: BSK_MyoF_CollagenIII: BioMAP Diversity Plus: MyoF Assay for Collagen III Biomarker Activity (AID 2284239); conditions: primary human lung fibroblasts
# Method in brief: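 ELISA read-out of collagen III from human lung fibroblasts after 24 h of chemical treatment. The DMSO control served as negative control and baseline, with values fitted in the positive direction.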
# [9] = TAMU_PeakParms_SingleDonor1434_QT: Texas A&M University (TAMU) 1.5-hr Human Induced Pluripotent Stem Cell (iPSC)-derived Cardiomyocytes Calcium (Ca+2) Flux Assay for Cardiotoxicity: QT (decay-rise ratio) (AID 2284235; active means hit-call score of the fitted dose curve at least 0.9, where 1 is the maximum)
# Method in brief: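 iPSC-derived cardiomyocytes (single donor 1434) dosed at 0.2, 1, 10, 100 uM final in 0.5% DMSO, 90 min at 37C. Ca2+ flux fluorescence decay/rise ratio; EC05 (5% increase versus DMSO) as POD, excluding beat-arrest and severe-notch data.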
smiles,measurement,setting,value
IC(I)I,outcome,[1],inactive
same,outcome,[2],inactive
same,outcome,[3],inactive
same,outcome,[4],inactive
same,outcome,[5],inactive
same,outcome,[6],inactive
same,outcome,[7],inactive
same,outcome,[8],inactive
C=C(C)[C@H]1CC=C(C)C(=O)C1,outcome,[1],inactive
same,outcome,[2],inactive
same,outcome,[3],inactive
same,outcome,[4],inactive
same,outcome,[5],inactive
same,outcome,[6],inactive
same,outcome,[7],inactive
same,outcome,[8],inactive
CC(=O)c1c(C)c([N+](=O)[O-])c(C(C)(C)C)c([N+](=O)[O-])c1C,outcome,[1],inactive
same,AC50,[2],30.5 µM (active)
same,outcome,[3],inactive
same,outcome,[4],inactive
same,outcome,[5],inactive
same,outcome,[6],inactive
same,outcome,[7],inactive
same,outcome,[8],inactive
CN(C)C(=O)Nc1ccc(Oc2ccc(Cl)cc2)cc1,outcome,[1],inactive
same,AC50,[2],20 µM (active)
same,outcome,[3],inactive
same,outcome,[4],inactive
same,outcome,[5],inactive
same,outcome,[6],inactive
same,outcome,[7],inactive
same,outcome,[8],inactive
CC(C)(N=C=O)c1cccc(C(C)(C)N=C=O)c1,outcome,[1],inactive
same,outcome,[2],inactive
same,outcome,[3],inactive
same,outcome,[4],inactive
same,outcome,[5],inactive
same,outcome,[6],inactive
same,outcome,[7],inactive
same,outcome,[8],inactive
CC(C)(C)CC(C)(C)c1ccc(OCCOCC[N+](C)(C)Cc2ccccc2)cc1,AC50,[1],8.02 µM (active)
same,AC50,[2],1.57 µM (active)
same,AC50,[3],5 µM (active)
same,outcome,[4],inactive
same,AC50,[5],8.48 µM (active)
same,AC50,[6],8.24 µM (active)
same,AC50,[7],5 µM (active)
same,AC50,[8],7.02 µM (active)
CSCCC=O,outcome,[1],inactive
same,outcome,[2],inactive
same,outcome,[3],inactive
same,outcome,[4],inactive
same,outcome,[5],inactive
same,outcome,[6],inactive
same,outcome,[7],inactive
same,outcome,[8],inactive
CCCCN(CCCC)C(=O)N(CCCC)CCCC,AC50,[1],32.8 µM (active)
same,AC50,[2],14.6 µM (active)
same,AC50,[3],31.4 µM (active)
same,AC50,[4],29 µM (active)
same,AC50,[5],14.5 µM (active)
same,AC50,[6],10.5 µM (active)
same,AC50,[7],9.53 µM (active)
same,AC50,[8],8.12 µM (active)
CCCCOC(=O)CCCCCCCC(=O)OCCCC,outcome,[1],inactive
same,outcome,[2],inactive
same,outcome,[3],inactive
same,outcome,[4],inactive
same,outcome,[5],inactive
same,outcome,[6],inactive
same,outcome,[7],inactive
same,outcome,[8],inactive
CC(C)NCC(O)COc1ccc(CC(N)=O)cc1 (centres undefined),outcome,[9],inactive
O=C1OC[C@H](Cc2cccc(O)c2)[C@H]1Cc1cccc(O)c1,outcome,[1],inactive
same,outcome,[2],inactive
same,outcome,[3],inactive
same,outcome,[4],inactive
same,outcome,[5],inactive
same,outcome,[6],inactive
same,outcome,[7],inactive
same,outcome,[8],inactive
CN(c1nccc(=O)[nH]1)C1CCN(c2nc3ccccc3n2Cc2ccc(F)cc2)CC1,outcome,[1],inactive
same,AC50,[2],14.6 µM (active)
same,outcome,[3],inactive
same,outcome,[4],inactive
same,outcome,[5],inactive
same,AC50,[6],3.1 µM (active)
same,outcome,[7],inactive
same,outcome,[8],inactive
COc1cc(Cl)c(OC)cc1N,outcome,[1],inactive
same,outcome,[2],inactive
same,outcome,[3],inactive
same,outcome,[4],inactive
same,outcome,[5],inactive
same,outcome,[6],inactive
same,outcome,[7],inactive
same,outcome,[8],inactive
C1=CC2C3C=CC(C3)C2C1 (centres undefined),outcome,[1],inactive
same,outcome,[2],inactive
same,outcome,[3],inactive
same,outcome,[4],inactive
same,outcome,[5],inactive
same,outcome,[6],inactive
same,outcome,[7],inactive
same,outcome,[8],inactive
COc1ccc(OC)c(N=Nc2c(O)ccc3ccccc23)c1,outcome,[1],inactive
same,AC50,[2],9.86 µM (active)
same,outcome,[3],inactive
same,outcome,[4],inactive
same,outcome,[5],inactive
same,AC50,[6],9.05 µM (active)
same,outcome,[7],inactive
same,AC50,[8],10.4 µM (active)
CCCCCCCCCCCCCCCC(=O)OC/C=C(C)/C=C/C=C(C)/C=C/C1=C(C)CCCC1(C)C,outcome,[1],inactive
same,AC50,[2],20 µM (active)
same,outcome,[3],inactive
same,AC50,[4],31.2 µM (active)
same,outcome,[5],inactive
same,outcome,[6],inactive
same,outcome,[7],inactive
same,outcome,[8],inactive
CCN(CC)C(=O)N(CC)CC,outcome,[1],inactive
same,outcome,[2],inactive
same,outcome,[3],inactive
same,outcome,[4],inactive
same,outcome,[5],inactive
same,outcome,[6],inactive
same,outcome,[7],inactive
same,outcome,[8],inactive
c1ccc2cc(Nc3ccc(Nc4ccc5ccccc5c4)cc3)ccc2c1,outcome,[1],inactive
same,outcome,[2],inactive
same,outcome,[3],inactive
same,AC50,[4],1.12 µM (active)
same,outcome,[5],inactive
same,outcome,[6],inactive
same,outcome,[7],inactive
same,AC50,[8],4.82 µM (active)
CC(=O)C1(C)CC2=C(CCCC2(C)C)CC1C (centres undefined),AC50,[1],31.9 µM (active)
same,AC50,[2],28.8 µM (active)
same,AC50,[3],34.7 µM (active)
same,AC50,[4],28.5 µM (active)
same,AC50,[5],26 µM (active)
same,AC50,[6],12.1 µM (active)
same,AC50,[7],24.7 µM (active)
same,AC50,[8],26 µM (active)
c1ccc(Oc2ccccc2)cc1,outcome,[1],inactive
same,outcome,[2],inactive
same,outcome,[3],inactive
same,outcome,[4],inactive
same,outcome,[5],inactive
same,outcome,[6],inactive
same,outcome,[7],inactive
same,outcome,[8],inactive
C=C(C)C(=O)OCC(CC)(COC(=O)C(=C)C)COC(=O)C(=C)C,outcome,[1],inactive
same,AC50,[2],3.08 µM (active)
same,AC50,[3],25.5 µM (active)
same,AC50,[4],19.7 µM (active)
same,outcome,[5],inactive
same,AC50,[6],11.2 µM (active)
same,AC50,[7],10.2 µM (active)
same,AC50,[8],29.3 µM (active)
O=C1OC2(c3ccccc31)c1ccc(O)c(Br)c1Oc1c2ccc(O)c1Br,outcome,[1],inactive
same,outcome,[2],inactive
same,outcome,[3],inactive
same,outcome,[4],inactive
same,outcome,[5],inactive
same,outcome,[6],inactive
same,outcome,[7],inactive
same,AC50,[8],20 µM (active)
